# Source: ChEMBL document CHEMBL1157539, “Thousands of chemical starting points for antimalarial lead identification” (Nature, 2010)
# “And” between values parts separate entries of the source, which are not always exact repeats. Identical values can stand only once.
# Key:
# Format in all cases: functional
# [1] = system: Plasmodium falciparum; experiment: GSK_TCMDC: Inhibition of Plasmodium falciparum 3D7 in whole red blood cells, using parasite LDH activity as an index of growth. Test compounds present at 2uM
# [2] = system: Plasmodium falciparum; experiment: GSK_TCMDC: Inhibition of Plasmodium falciparum Dd2 in whole red blood cells, using parasite LDH activity as an index of growth. Test compounds present at 2uM
# [3] = system: HepG2; experiment: GSK_TCMDC: Percent inhibition of human HepG2 cell line. Test compounds present at 10uM.
smiles,measurement,setting,value
CC(=O)Nc1ccc(OCCN(CC(C)C)c2ccc(C#N)c(C(F)(F)F)c2)c(Cl)c1,Inhibition,[1],94%
same,Inhibition,[2],94%
same,Inhibition,[3],13%
Br.COc1ccc(CC(C)NCC(O)c2cccc(C(F)(F)F)c2)cc1F (centres undefined),Inhibition,[1],91%
same,Inhibition,[2],65%
same,Inhibition,[3],0%
Cc1nc(-c2ccc(-c3ccc(C(=O)Nc4ccc5c(c4)C4(CCNCC4)CO5)cc3)c(C)c2)no1.Cl,Inhibition,[1],90%
same,Inhibition,[2],15%
same,Inhibition,[3],37%
O=C(Nc1cc(C(F)(F)F)cc(C(F)(F)F)c1)NC1CCC(CN2CCC(c3c[nH]c4ccccc34)CC2)CC1 (centres undefined),Inhibition,[1],97% and 100%
same,Inhibition,[2],98% and 72%
C#CCOc1ccc(CC(C)NCC(O)c2cccc(C(F)(F)F)c2)cc1 (centres undefined),Inhibition,[1],93% and 90%
same,Inhibition,[2],84% and 74%
CCC1=C[C@@H]2CN(C1)Cc1c([nH]c3ccccc13)[C@@](C(=O)OC)(c1cc3c(cc1OC)N(C)[C@H]1[C@@](O)(C(=O)OC)[C@H](O)[C@]4(CC)C=CCN5CC[C@]31[C@@H]54)C2.O=S(=O)(O)O,Inhibition,[1],98%
same,Inhibition,[2],99%
COC(=O)c1ccc(CC(C)NCC(O)c2cccc(C(F)(F)F)c2)cc1.Cl (centres undefined),Inhibition,[1],97%
same,Inhibition,[2],87%
same,Inhibition,[3],0%
O=C(/C=C/c1ccc(Cl)c(Cl)c1)NC1CCC(CN2CCC(c3c[nH]c4cc(C(F)(F)F)ccc34)CC2)CC1 (centres undefined),Inhibition,[1],100% and 98%
same,Inhibition,[2],38% and 85%
O=C(/C=C/c1ccc(Cl)c(Cl)c1)NCCC1CCC(N2CCC(c3c[nH]c4ccccc34)CC2)CC1 (centres undefined),Inhibition,[1],100%
same,Inhibition,[2],99%
same,Inhibition,[3],91%
CC(=O)Nc1ccc(CN2CCC(N(C)c3cc(NC(=O)c4ccc(F)cc4)ccn3)CC2)cc1.O=C(O)C(F)(F)F,Inhibition,[1],95%
same,Inhibition,[2],5%
same,Inhibition,[3],0%
COC(=O)/C=C/c1ccc(CC(C)NCC(O)c2cccc(C(F)(F)F)c2)cc1 (centres undefined),Inhibition,[1],97%
same,Inhibition,[2],96%
same,Inhibition,[3],16%
CCOC(=O)CCCN1C(=O)CN=C(c2ccccc2)c2cc(Cl)ccc21,Inhibition,[1],97%
same,Inhibition,[2],47%
same,Inhibition,[3],54%
CC[C@H]1CN2CC[C@H]1C[C@H]2[C@H](O)c1cc(-c2ccc(C)cc2)nc2ccc(OC)cc12.Cl,Inhibition,[1],99%
same,Inhibition,[2],99%
same,Inhibition,[3],22%
CC(Cc1ccc(OCCOc2ccccc2)cc1)NCC(O)c1cccc(Cl)c1 (centres undefined),Inhibition,[1],99%
same,Inhibition,[2],99%
same,Inhibition,[3],12%
O=C(CCc1ccco1)NC1CCN(CC2(c3ccc(Cl)cc3)CCC2)CC1,Inhibition,[1],99%
same,Inhibition,[2],67%
same,Inhibition,[3],0%
CN(c1cc(NC(=O)c2cccs2)ccn1)C1CCN(Cc2cccc(C#N)c2)CC1.O=C(O)C(F)(F)F,Inhibition,[1],90%
same,Inhibition,[2],69%
same,Inhibition,[3],59%
OC(CNC1CCCCC1)c1ccc(Cl)c(Cl)c1 (centres undefined),Inhibition,[1],99%
same,Inhibition,[2],96%
same,Inhibition,[3],17%
O=C(Nc1cc(C(F)(F)F)cc(C(F)(F)F)c1)N1CCC(CN2CCC(c3c[nH]c4ccccc34)CC2)CC1,Inhibition,[1],100%
same,Inhibition,[2],99%
same,Inhibition,[3],42%
Cc1c(C)c2c(c(C)c1O)CC[C@@](C)(C(=O)N1CCC(CN3CCC(c4c[nH]c5ccccc45)CC3)CC1)O2,Inhibition,[1],98%
same,Inhibition,[2],90%
same,Inhibition,[3],21%
CN(Cc1ccccc1)C1CCN(CCc2c[nH]c3ccc(F)cc23)CC1.O=C(O)C(F)(F)F,Inhibition,[1],100%
same,Inhibition,[2],91%
same,Inhibition,[3],28%
CCCCCc1cc(O)c2c(c1)OC(C)(C)c1ccncc1-2.Cl,Inhibition,[1],99%
same,Inhibition,[2],57%
same,Inhibition,[3],0%
CC(=O)N(Cc1ccc(-c2ccc(CNCCc3ccccc3)cc2)cc1)C1CCN(Cc2ccccc2)CC1.O=C(O)C(F)(F)F,Inhibition,[1],95%
same,Inhibition,[2],15%
same,Inhibition,[3],45%
CN1CC(c2ccc(Cl)c(Cl)c2)OC1=N.I (centres undefined),Inhibition,[1],99%
same,Inhibition,[2],3%
CC[C@H]1CN2CC[C@@H]1C[C@H]2[C@H](O)c1cc(-c2ccc(F)cc2)nc2ccc(O)cc12.Cl,Inhibition,[1],99%
same,Inhibition,[2],99%
same,Inhibition,[3],25%
CCCCc1ccc2[nH]cc(C3=CCN(C)CC3)c2c1Br,Inhibition,[1],94%
same,Inhibition,[2],94%
same,Inhibition,[3],37%
Br.CC(Cc1ccc(CSC(C)C)cc1)NCC(O)c1cccc(Cl)c1 (centres undefined),Inhibition,[1],98%
same,Inhibition,[2],98%
same,Inhibition,[3],11%
CCN(CC)CCCC(C)Nc1ccnc2cc(Cl)ccc12.O=P(O)(O)O.O=P(O)(O)O (centres undefined) [CHLOROQUINE PHOSPHATE],Inhibition,[1],100%
COc1ccc(C(=O)c2ccc3[nH]cc(C4=CCN(C)CC4)c3c2)cc1,Inhibition,[1],88%
same,Inhibition,[2],55%
CO/C(=C\C=C\c1cc2cc(Cl)c(Cl)cc2[nH]1)C(=O)N[C@H]1CN2CCC1CC2,Inhibition,[1],82%
same,Inhibition,[2],36%
same,Inhibition,[3],43%
CC(=O)N(Cc1ccccc1-c1cccc(CNCc2ccc3c(c2)OCO3)c1)C1CCN(Cc2ccccc2)CC1.O=C(O)C(F)(F)F,Inhibition,[1],85%
same,Inhibition,[2],44%
same,Inhibition,[3],17%
CCCc1cc(O)c2c3c(c(=O)oc2c1)CN(C)CC3,Inhibition,[1],98%
same,Inhibition,[2],50%
same,Inhibition,[3],12%
CC[C@H]1CN2CC[C@H]1C[C@H]2[C@H](O)c1cc(N2CCCC2)nc2ccc(OC)cc12,Inhibition,[1],98%
same,Inhibition,[2],100%
same,Inhibition,[3],0%
CCC(C)(C)NC(C)C(O)c1ccc(C(F)(F)F)cc1.Cl (centres undefined),Inhibition,[1],97%
same,Inhibition,[2],90%
N=C(N)NC(=O)Nc1ccc([N+](=O)[O-])c(Cl)c1,Inhibition,[1],90%
same,Inhibition,[2],12%
CN1CC=C(c2c[nH]c3ccc(C(=O)c4nccs4)cc23)CC1,Inhibition,[1],89%
same,Inhibition,[2],73%
COc1ccc(C(=O)C2CC2CN2CC=C(c3c(C)[nH]c4ccccc34)CC2)cc1 (centres undefined),Inhibition,[1],96%
same,Inhibition,[2],94%
same,Inhibition,[3],16%
COc1cc(C=CC(=O)NC2CCC(CN3CCC(c4c[nH]c5ccccc45)CC3)CC2)cc(OC)c1 (centres undefined),Inhibition,[1],100%
same,Inhibition,[2],90%
same,Inhibition,[3],38%
CN(C)c1cccc(NC(=O)N[C@H]2N=C(c3ccccc3)c3ccccc3N(CC(=O)N3CCCC3)C2=O)c1,Inhibition,[1],98%
same,Inhibition,[2],98%
same,Inhibition,[3],0%
CNCCN(C)C(=O)Oc1c(Cl)c(C)nc(C)c1-c1ccc(Oc2ccc(OC(F)(F)F)cc2)cc1.Cl,Inhibition,[1],97%
same,Inhibition,[2],96%
same,Inhibition,[3],0%
CS(=O)(=O)Nc1ccc2[nH]cc(C3CCN(CC4CCC(NC(=O)/C=C/c5ccc(Cl)c(Cl)c5)CC4)CC3)c2c1 (centres undefined),Inhibition,[1],100%
same,Inhibition,[2],86%
same,Inhibition,[3],22%
CCC(C)CN1CCC(N(C)c2cc(NC(=O)c3ccc(F)cc3)ccn2)CC1.O=C(O)C(F)(F)F (centres undefined),Inhibition,[1],93%
same,Inhibition,[2],32%
same,Inhibition,[3],4%
CC[C@H]1CN2CC[C@@H]1C[C@H]2[C@H](O)c1cc(N2CCC(O)CC2)nc2ccc(OC)cc12,Inhibition,[1],99%
same,Inhibition,[2],92%
same,Inhibition,[3],15%
Cl.c1ccc2c(NCCCCCCCCCNc3c4ccccc4nc4ccccc34)c3ccccc3nc2c1,Inhibition,[1],100%
same,Inhibition,[2],95%
same,Inhibition,[3],99%
CN(c1cc(NC(=O)c2ccc(F)cc2)ccn1)C1CCN(Cc2cccc(F)c2)CC1.O=C(O)C(F)(F)F,Inhibition,[1],100%
same,Inhibition,[2],97%
same,Inhibition,[3],13%
CN(c1ccnc(Nc2ccc(CS(C)(=O)=O)cc2)n1)C1CCN(Cc2ccccc2)CC1,Inhibition,[1],83%
same,Inhibition,[2],9%
same,Inhibition,[3],10%
CC1CN=C(Nc2ncc(Cl)cc2Cl)N1.Cl (centres undefined),Inhibition,[1],99%
same,Inhibition,[2],3%
same,Inhibition,[3],2%
Cl.Fc1ccc2[nH]cc(CCN3CCC(CNCc4ccccc4)CC3)c2c1,Inhibition,[1],100%
same,Inhibition,[2],94%
same,Inhibition,[3],67%
CC[C@H]1CN2CC[C@@H]1C[C@H]2[C@H](O)c1ccnc2ccc(OC)cc12,Inhibition,[1],100%
same,Inhibition,[2],61%
same,Inhibition,[3],0%
C=Cc1cc(OC)c2c(c1)c(=O)oc1c2cc(OC)c2c(O)ccc([C@H]3O[C@H]([C@H](C)O)[C@H](O)[C@H]3O)c21,Inhibition,[1],95%
same,Inhibition,[2],41%
same,Inhibition,[3],33%
O=C(/C=C/C=C/c1ccccc1)NC1CCC(CN2CCC(c3c[nH]c4ccccc34)CC2)CC1 (centres undefined),Inhibition,[1],100%
same,Inhibition,[2],66%
same,Inhibition,[3],49%
O=C(NC1CCC(CN2CCC(c3c[nH]c4ccccc34)CC2)CC1)c1cc2ccccc2s1 (centres undefined),Inhibition,[1],98% and 100%
same,Inhibition,[2],68% and 43%
same,Inhibition,[3],44%
COc1ccc(CN2CCN(CCOC(c3ccc(F)cc3)c3ccc(F)cc3)CC2)c(O)c1,Inhibition,[1],97%
same,Inhibition,[2],97%
same,Inhibition,[3],6%
COc1ccc(C[C@@H](C)NC[C@H](O)c2cccc(Cl)c2)cc1F,Inhibition,[1],89%
same,Inhibition,[2],75%
same,Inhibition,[3],6%
COC(=O)/C=C/c1ccc(CC(C)NCC(O)c2cccc(Br)c2)cc1 (centres undefined),Inhibition,[1],97%
same,Inhibition,[2],93%
same,Inhibition,[3],2%
O=C(CSc1ccc(Cl)cc1)NC1CCC(CN2CCC(c3c[nH]c4ccccc34)CC2)CC1 (centres undefined),Inhibition,[1],95%
same,Inhibition,[2],21%
same,Inhibition,[3],41%
Cn1c(C2CC3CCC(C2)N3CC2CCC(NC(=O)/C=C/c3ccc(Cl)c(Cl)c3)CC2)nc2ccccc21 (centres undefined),Inhibition,[1],100%
same,Inhibition,[2],51%
same,Inhibition,[3],50%
COc1ccc(CC(C)NCC(O)c2cccc(Cl)c2F)cc1 (centres undefined),Inhibition,[1],88%
same,Inhibition,[2],59%
same,Inhibition,[3],3%
CC[C@H]1CN2CC[C@H]1C[C@H]2[C@H](O)c1cc(-c2ccc(F)cc2C)nc2ccc(OC)cc12.Cl,Inhibition,[1],99%
same,Inhibition,[2],100%
same,Inhibition,[3],0%
CC(C)c1ccc(C=CC(=O)NC2CCC(CN3CCC(c4c[nH]c5ccccc45)CC3)CC2)cc1 (centres undefined),Inhibition,[1],100%
same,Inhibition,[2],85%
same,Inhibition,[3],50%
CS(=O)(=O)Nc1ccc2[nH]cc(C3CCN(CC4CCN(C(=O)/C=C/c5ccc(Cl)c(Cl)c5)CC4)CC3)c2c1,Inhibition,[1],100%
same,Inhibition,[2],92%
same,Inhibition,[3],27%
